A short description of test [1]: growth inhibition of DIPG glioma cells, dose response, cell-based, SU-DIPG-XIII, MIPE4.0, CellTiter-Glo, qHTS (AID 1347061; cut-off not given, nearly all actives have AC50 up to about 37 µM;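 further: cells exposed to compound for 48 hours before readout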). The settings on record: SU-DIPG-XIII viability, CellTiter-Glo ATP luminescence.
A short description of test [2]: growth inhibition of DIPG glioma cells, dose response, cell-based, JHH-DIPG-1, MIPE4.0, CellTiter-Glo, qHTS (AID 1347062; cut-off not given, nearly all actives have AC50 up to about 27 µM;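 on AC50: cells exposed to compound for two days before readout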). The settings on record: JHH-DIPG-1 viability, CellTiter-Glo ATP luminescence. On the technique in general: In ATP-based viability assays light output follows the ATP content of the culture.
Test [3] can be described thus: growth inhibition of DIPG glioma cells, dose response, cell-based, SU-DIPG-IV, MIPE4.0, CellTiter-Glo, qHTS (AID 1347063).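 Further: compound exposure lasted 48 hours before the viability readout.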 The settings on record: SU-DIPG-IV viability, CellTiter-Glo ATP luminescence.
Test [4] in a line: growth inhibition of DIPG glioma cells, dose response, cell-based, SU-DIPG-XIII, MIPE5.0, CellTiter-Glo, qHTS (AID 1347064; cut-off not given, nearly all actives have AC50 up to about 23 µM;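 on AC50: cells exposed to compound for 48 hours before the viability read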). The settings on record: SU-DIPG-XIII viability, CellTiter-Glo ATP luminescence.
Test [5] in a line: viability loss in pontine glioma line – cell-based, SU-DIPG-XXV, MIPE5.0, CellTiter-Glo, qHTS, dose response (AID 1347065; cut-off not given, nearly all actives have AC50 up to about 26 µM;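 further: cells exposed to compound for 48 hours before ATP readout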). The settings on record: CellTiter-Glo ATP luminescence.
Test [6] can be described thus: SU-DIPG-VI glioma cell viability, MIPE4.0 library, CellTiter-Glo luminescence, qHTS (AID 1347066).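 Further: cells exposed to compound for 48 hours before readout.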 The settings on record: CellTiter-Glo ATP luminescence.
Test [7] is described as follows: JHH-DIPG-1 glioma cell viability, MIPE5.0 library, CellTiter-Glo luminescence, qHTS (AID 1347067; cut-off not given, nearly all actives have AC50 up to about 26 µM;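 further: cells exposed to compound for 48 hours before readout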). The settings on record: JHH-DIPG-1 glioma viability, CellTiter-Glo ATP luminescence.
Test [8] in a line: SU-DIPG-XXV glioma cell viability, MIPE5.0 library, qHTS (AID 1347068; cut-off not given, nearly all actives have IC50 up to about 30 µM;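 on IC50: cells exposed to compound for 48 hours before viability readout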).
Test [9] in a line: growth inhibition of DIPG glioma cells, dose response, cell-based, SU-DIPG-XVII, MIPE5.0, CellTiter-Glo, qHTS (AID 1347060; cut-off not given, nearly all actives have AC50 up to about 26 µM). The settings on record: SU-DIPG-XVII viability, CellTiter-Glo ATP luminescence.
Test [10] can be described thus: sensitizers of A549 cells to miR-34 induction, primary screen, imaging, A549 dox-inducible miR-34, nuclei and caspase counts (AID 1347080;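 active means compounds whose cell count with miR-34 switched on is under 0.7 times the count with it off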). The settings on record: A549 miR-34 inducible, Hoechst nuclei count, 48 h.
Test [11] is described as follows: survival rescue of mitochondrial mutant cells in low glucose, primary screen, MELAS cybrids, Rieske KO mouse fibroblasts, CellTiter-Glo (AID 1508586;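 active means mean z-score across replicates of 1.96 or higher in either the MELAS or the Rieske mutant cell line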;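 further: z relative to plate mean and SD of compound and empty wells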).
Test [12] can be described thus: liver-stage malaria parasite growth inhibition, primary screen, cell-based, HepG2, luciferase luminescence, HepG2 viability (AID 624349; in the data active means parasite load remaining mostly below about 12%, no sharp cut-off; inactive means mostly above about 10%;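 further: 100% = mean of DMSO negative control wells on the same plate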). The settings on record: P. berghei liver stage in HepG2, luciferase luminescence, concentration not given here; parasite load remaining: stronger effect = lower value; viability: measured here: HepG2 viability without parasites.
Test [13] concerns Hepatitis C virus NS3 helicase. The test is described as follows: HCV NS3 helicase inhibitors, primary screen, biochemical, fluorescence polarization, LOPAC1280 library (AID 687035; in the data active means inhibition above about 37%). The settings on record: Purified HCV NS3 helicase, Cy5-dT15 ssDNA binding fluorescence polarization; stronger effect = higher value; concentration not given here.
Test [14] is described as follows: Cy5 fluorescence quenching or enhancement artefacts, artefact control for HCV NS3 helicase inhibitor project, biochemical, LOPAC1280 (AID 687037; call rule not given here). The settings on record: Cy5-DNA-NS3h complex fluorescence interference counterscreen. Background: The purpose of a counterscreen is to sort out artefacts and off-target activity.
The nature of test [15]: phospholipid biosynthesis inhibitors in animal cells, primary screen, cell-based, LOPAC library, screen 4 (AID 1347384; call rule not given here). The settings on record: phospholipid biosynthesis inhibition screen, at 10 µM.
Test [16] can be described thus: viability rescue of complex I mutant cybrids, primary screen, cell-based, galactose medium, ATP luminescence (AID 1645843;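 active means z-score of at least 1.8 in each of two replicates, scored against plate mean and spread of sample wells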;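 further: positive z means more ATP and so rescue of galactose-driven cybrid death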). Particulars: complex I mutant cybrid cells, 72 h, stronger effect = higher value.
Where [17] appears, read: stronger effect = lower value, cell number ratio, induced over uninduced.
The mark [18] stands for this setting: measured here: relative caspase fold change +Dox/-Dox.
Where [19] appears, read: measured here: total cells with miR-34 induction, stronger effect = lower value.
The mark [20] stands for this setting: measured here: total cells without miR-34 induction.

Each structure is given as a SMILES string. Results filed as inconclusive are left out. Activity calls are given as the source filed them. Unless noted, cut-off not given; nearly all actives show AC50 up to about 30 µM.

With `O=C(NCCCCN1CCOCC1)c1cc2ccccc2o1`, the compound was classed as inactive in [1], in [2], in [3], in test [4], in [5] and in test [6]. Besides, in test [8], the compound was classed as inactive. Besides, the concentration at half-maximal activity (AC50) in test [7] was 23.5 µM (active).
As for `CCN(c1cc(-c2ccc(CN3CCOCC3)cc2)cc(C(=O)NCc2c(C)cc(C)[nH]c2=O)c1C)C1CCOCC1`, the call in test [9] and in test [8] was inactive. The fold change is 0.946 (inactive) in test [10] (setting [17]) and 0.487 in test [10] (setting [18]). For the same compound, the cell count in [10] (setting [19]) was 7910; in test [10] (setting [20]), 8360. The z-score in test [11] (MELAS cybrid survival, CellTiter-Glo 48 h, stronger effect = higher value) was -0.348 (inactive); in [11] (Rieske KO mouse fibroblast survival, CellTiter-Glo 72 h) it was -0.95.
With `c1cc(-c2cnn3cc(-c4ccc(OCCN5CCCCC5)cc4)cnc23)ccn1`, the parasite load remaining in [12] was 40.1% (inactive). In test [12], the viability came to 103%. The AC50 in test [1] is 23.5 µM (active); in test [2], 10.5 µM (active); in test [3] it was 10.5 µM (active); in test [4], 13.2 µM (active); in [5] it was 11.8 µM (active); in [6] it was 23.5 µM (active). Further, the AC50 in test [7] was 14.8 µM (active). Moreover, the IC50 in [8] is 11.8 µM (active).
On to `Cc1cn([C@@H]2C[C@@H](O)[C@H](CO)O2)c(=O)[nH]c1=O`, for which the outcome in test [1], in test [2], in test [3], in [4], in test [5] and in test [6] was inactive. In addition, the call in test [7] and in test [8] was inactive.
On to `Cc1cc(OCCCc2c(C(=O)O)n(Cc3cccnc3)c3c(-c4c(COc5ccc(N6CCN([S+](C)(=O)[O-])CC6)cc5)nn(C)c4C)cccc23)cc(C)c1Cl`, for which the compound was called inactive in test [1] and in test [2]. Further, the AC50 in test [3] is 20.9 µM (active).
For the compound `CN1C(=O)C[C@H](C(=O)N[C@@H](Cc2cnc[nH]2)C(=O)N2CCC[C@H]2C(N)=O)NC1=O`, in test [1], the result was inactive.
For `O=C1c2c(O)cc(O)cc2O[C@H](c2cc(O)c(O)c(O)c2)[C@H]1O`, the compound was called inactive in test [1], in test [2] and in test [3].
On to `CCc1ccc(/C=C2/SC(=S)NC2=O)cc1`, for which the inhibition in test [13] is -3% (inactive). For the same compound, the fluorescence ratio (interference) in test [14] was 1 (inactive). The result in [1], in test [2], in [3], in test [4], in test [5] and in [6] was inactive. Moreover, the compound was classed as inactive in test [7], in [8] and in test [15]. In addition, the fold change in test [10] (setting [17]) was 1 (inactive); in test [10] (setting [18]) it was 1.81. Also, the cell count in test [10] (setting [19]) is 8940; in test [10] (setting [20]), 8930. In addition, the z-score in test [16] was -0.65 (inactive).
With `O=C(NCc1ccncc1)C12C[C@H]3C[C@@H](C1)CC(c1ccc(Cl)cc1)(C3)C2`, in test [1], the AC50 is 14.8 µM (active).
`CCN(CC)CCn1c(=O)c(Cc2ccc(OC)cc2)nc2ccccc21`: in test [13], the inhibition was 0% (inactive). Also, the fluorescence ratio (interference) in test [14] was 1 (inactive). For the same compound, the compound was classed as inactive in test [1], in test [2], in [3], in [4], in test [5] and in test [6]. Moreover, the result in [7], in test [8] and in test [15] was inactive. In addition, the results for the fold change in [10] (setting [17]) and in test [10] (setting [18]) were 0.991 (inactive) and 1.5, respectively. Further, the results for the cell count in test [10] (setting [19]) and in [10] (setting [20]) were 9100 and 9170, respectively. The z-score in [16] is -0.075 (inactive).

A word on the AC50: it is the midpoint of the concentration-response curve, whichever way the signal moves. The viability is a read-out of living cells in per cent, often relative to untreated cells. As a reminder, the IC50 is the concentration that gives 50% inhibition. Broadly, the inhibition is the change of the read-out against control, counted positive when it falls.
